From PubChem BioAssay
Rows were chosen to be rich in hits. Some 2.3% of all compounds tested hit in one or more screens of this group.
Mcl1-Bid inh = Mcl-1/Bid binding inhibitors, primary screen, biochemical, TR-FRET, 1536-well. Induced myeloid leukemia cell differentiation protein Mcl-1 (Homo sapiens), Q07820. TR-FRET Mcl-1/Bid-Dy647 peptide binding. inhibition, % at 21.7 µM. 0.97% of 220,000 active. AID 1021, 2008;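 active = compounds that cut the binding signal by more than half at the single screening dose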;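 also: His-tagged Mcl-1 with europium anti-His antibody binding Bid BH3 peptide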
Target sequence (Q07820 whole entry, looked up): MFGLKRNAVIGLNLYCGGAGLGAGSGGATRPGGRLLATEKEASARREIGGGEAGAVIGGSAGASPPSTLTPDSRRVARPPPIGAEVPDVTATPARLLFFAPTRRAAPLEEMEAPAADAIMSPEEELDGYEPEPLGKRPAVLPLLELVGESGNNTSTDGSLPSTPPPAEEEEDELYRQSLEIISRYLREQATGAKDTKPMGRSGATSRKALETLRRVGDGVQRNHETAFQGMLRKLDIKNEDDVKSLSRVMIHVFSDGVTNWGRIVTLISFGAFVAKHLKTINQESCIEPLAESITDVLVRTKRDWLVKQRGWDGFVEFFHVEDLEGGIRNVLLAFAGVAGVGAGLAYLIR
Mcl1 Noxa PPI = Mcl-1/Noxa binding inhibitors, primary screen, biochemical, TR-FRET, 1536-well | inhibition, % at 21.7 µM | TR-FRET Mcl-1/Noxa peptide binding, 2 h | 1.5% of 220,000 active | AID 1022, 2008;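 active = compounds that cut the protein-peptide binding signal by more than 50% relative to plate controls in a single-dose test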;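 also: His-tagged Mcl-1 with rhodamine Noxa BH3 peptide and terbium anti-His antibody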
Mcl-1 Bim block = inhibitors of Bim peptide binding to Mcl-1, primary screen, biochemical, bead-based flow cytometry, multiplex | 0.1% of 190,000 active | inhibition, % at 10 µM | AID 1009, 2008 | Induced myeloid leukemia cell differentiation protein Mcl-1 (Homo sapiens), Q07820 | Bim peptide-Mcl-1 binding; in the data active = inhibition above about 40%
Bcl-xL primary = inhibitors of human Bcl-xL, primary screen, biochemical, fluorescence polarization, HTS; GST-Bcl-xL / FITC-Bim BH3 peptide fluorescence polarization; inhibition, % at 10.9 µM; 0.7% of 320,000 active;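 active = inhibition above the mean of all tested compounds plus 3 SD, cutoff set per campaign, cut at about 30% in these data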;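 also: inhibitors lower millipolarization by displacing the labeled peptide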
Target sequence (Q07817 whole entry, looked up): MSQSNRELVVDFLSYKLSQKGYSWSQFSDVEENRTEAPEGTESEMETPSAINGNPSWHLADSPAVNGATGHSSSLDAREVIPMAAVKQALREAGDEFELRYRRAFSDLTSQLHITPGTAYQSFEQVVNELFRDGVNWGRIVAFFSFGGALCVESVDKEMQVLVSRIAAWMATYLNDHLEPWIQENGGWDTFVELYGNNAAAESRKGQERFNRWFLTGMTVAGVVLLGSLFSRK
GLD-1 RNA inh = GLD-1/TGE RNA complex disruptors, primary screen, biochemical, fluorescence polarization; Female germline-specific tumor suppressor gld-1 (Caenorhabditis elegans), Q17339; purified GLD-1 + fluorescein TGE RNA; inhibition, % at 5.96 µM; 0.44% of 320,000 active; AID 2280, 2010;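 active = percent inhibition above a per-plate cutoff, the plate mean of test compounds plus 3 SD, cut at about 30% in these data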
MCL1-BIM inh = inhibitors of MCL1 binding to BIM-BH3, primary screen, biochemical, fluorescence polarization | 0.68% of 320,000 active | inhibition, % at 10.9 µM | GST-MCL1 / FITC-Bim-BH3 fluorescence polarization | AID 2057, 2009 | Induced myeloid leukemia cell differentiation protein Mcl-1 (Homo sapiens), Q07820;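 active = inhibition above the mean inhibition of all tested compounds plus 3 SD, set per campaign, cut at about 40% in these data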;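 also: higher means more loss of mP so more displacement of Bim peptide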
Each line names hits and unclear results; the compound was inactive in the other large screens.

COc1ccc(S(=O)(=O)Nc2cc(Sc3ncn[nH]3)c(O)c3ccccc23)cc1	Mcl1 Noxa PPI 90.5 (no result: Bcl-xL primary, GLD-1 RNA inh, MCL1-BIM inh)
CCCSc1nc(C)nc2c1c(=O)n(C)c(=O)n2C	Mcl1-Bid inh 88.0 (no result: Bcl-xL primary, GLD-1 RNA inh, MCL1-BIM inh)
COc1ccc(NC(=O)CSc2nc(N)c(C(=O)Nc3ccc(N(C)C)cc3)s2)cc1	none
CCCCN(C)CCCNC(=O)c1cn(CC)c2ccc(S(=O)(=O)N3CCc4ccccc4C3)cc2c1=O	Mcl1 Noxa PPI 53
O=C1COc2ccc(S(=O)(=O)N3CCC(C(=O)NCc4ccccc4)CC3)cc2N1	none (no result: Mcl1-Bid inh, Mcl1 Noxa PPI, Mcl-1 Bim block)
Cc1ccc2[nH]c3c(c2c1)CN(C(=O)CN1CCCc2ccccc21)CC3	Bcl-xL primary 33.2
COc1ccc(N2CCC(CNC(=S)Nc3cc(C)cc(C)c3)C2)cc1 (stereo not drawn)	none (no result: Mcl-1 Bim block)
CN1CCN(CCP(=O)(c2ccccc2)c2ccccc2)CC1	none
O=C(O)c1cccc(NC(=S)N/N=C/c2ccccc2OCc2cccc(Br)c2)c1	Mcl1 Noxa PPI 56 (no result: Bcl-xL primary, GLD-1 RNA inh, MCL1-BIM inh)
CN(CCO)c1nc(N)c2c(N)nc3c(c2c1C#N)CC(=O)N3Cc1cccs1	Bcl-xL primary 35.8, MCL1-BIM inh 41.4
CC(=O)Nc1nnc(SCc2ccc(F)cc2)s1	none
Cc1nc(-c2cccs2)ccc1C(=O)O	none
COc1ccc(CC(=O)n2[nH]c(=O)c3ccccc3c2=O)cc1OC	none (no result: Mcl-1 Bim block)
CCCC(C)c1nnc(NC(=O)COc2ccc3c(c2)OCO3)s1 (stereo not drawn)	none (no result: Mcl1-Bid inh, Mcl1 Noxa PPI, Mcl-1 Bim block)
CC(=O)c1ccc2c(c1)C1C=CCC1C(C(=O)O)N2 (stereo not drawn)	Mcl1 Noxa PPI 74 (no result: Bcl-xL primary, GLD-1 RNA inh, MCL1-BIM inh)
COc1ccc(CC(=O)n2[nH]c(=O)ccc2=O)cc1OC	Mcl1 Noxa PPI 75.2 (no result: Mcl-1 Bim block)
CN(Cc1ccco1)C(=O)c1ccc(CNS(=O)(=O)c2ccc3c(c2)C(C)(C)C(=O)N3C)cc1	none (no result: Mcl1-Bid inh, Mcl1 Noxa PPI, Mcl-1 Bim block)
CCOC(=O)Cc1nnc(Nc2cccc(C)c2)c2ccccc12	Mcl1-Bid inh 64
COc1ccccc1CNC(=O)CCNS(=O)(=O)c1cccc2nonc12	none (no result: Mcl1-Bid inh, Mcl1 Noxa PPI, Mcl-1 Bim block)
Cn1c(N)c(C(=O)COC(=O)c2cc(-c3ccccc3)nc3ccccc23)c(=O)n(Cc2ccccc2)c1=O	none
Cc1ccc(N=C2NC(=O)/C(=C/C=C/c3ccco3)S2)cc1	Mcl1 Noxa PPI 82
CCc1ccc(NC(=O)NCC2CCN(c3ccc(OC)cc3)C2)cc1 (stereo not drawn)	Mcl1 Noxa PPI 73 (no result: Mcl-1 Bim block)
COc1cc(/C=C(/C#N)c2nc3ccccc3c(=O)[nH]2)ccc1O	Mcl1-Bid inh 70.4
C=C(C)C(=O)Nc1cccc(C2=NOC3(C2)C[C@@H](C(N)=O)N(C(=O)c2cc([N+](=O)[O-])cc([N+](=O)[O-])c2C)C3)c1 (stereo partly drawn)	Mcl1 Noxa PPI 74 (no result: Mcl-1 Bim block)
CC(C)[C@H](NC(=O)C1CCN(C(=O)[C@@H]2CCCN2)CC1)C(=O)NCc1ccc(F)cc1	none (no result: Mcl1-Bid inh, Mcl1 Noxa PPI, Mcl-1 Bim block)
COc1ccc([N+](=O)[O-])cc1NC(=O)CSc1nccc(C)n1	Mcl1 Noxa PPI 57.1
CC(=O)c1sc2nc(CSc3nnnn3-c3ccccc3)[nH]c(=O)c2c1C	Mcl1 Noxa PPI 95.5
Cc1ccc(NC(=O)Nc2nnc(Cc3ccc([N+](=O)[O-])cc3)s2)cc1	Mcl1-Bid inh 51.4
O=C1/C(=C\c2ccccn2)SC(=S)N1c1ccc(S(=O)(=O)Nc2nccs2)cc1	Mcl1 Noxa PPI 82 (no result: Mcl-1 Bim block)
COc1ccc(C2CC(=O)C3=C(C2)Nc2ccccc2NC3c2coc3ccccc3c2=O)cc1OC (stereo not drawn)	Mcl-1 Bim block 42.0
CC1CCCN(C(=S)Nc2ccc3nc4n(c(=O)c3c2)CCCCC4)C1 (stereo not drawn)	Mcl1-Bid inh 97
C1=CC2c3ccccc3NC(c3ccncc3)C2C1 (stereo not drawn)	Mcl1 Noxa PPI 78
Cc1ccc(S(=O)(=O)N2CCC(C(=O)N/N=C/c3cccn3C)CC2)cc1	none (no result: Mcl1-Bid inh, Mcl1 Noxa PPI, Mcl-1 Bim block, Bcl-xL primary, MCL1-BIM inh)
CC1=Nc2cc(C(=O)O)ccc2Sc2ccc(Br)cc21	Mcl1 Noxa PPI 57.5
Cc1ccc(-n2[nH]c(C)c(C=Nc3ccc(S(=O)(=O)Nc4nccs4)cc3)c2=O)cc1C	Mcl1 Noxa PPI 61
CC(C)c1ccc(C(=O)NNC(=O)c2ccncc2)cc1	none (no result: Mcl1-Bid inh, Mcl1 Noxa PPI, Mcl-1 Bim block)
CCOC(=O)C1=C(C)OC(N)=C(C#N)C1c1cc2ccccc2nc1N1CCCCC1 (stereo not drawn)	Bcl-xL primary 31
COc1ccc(NC(=O)Cn2nnc(-c3ccccc3NC(=O)c3ccco3)n2)cc1	Mcl1-Bid inh 66
O=c1oc2ccccc2c(Nc2ccc3ccccc3c2)c1[N+](=O)[O-]	Mcl1 Noxa PPI 67.4
CCn1c(-c2cccc(Br)c2)n[nH]c1=S	Mcl1-Bid inh 97
Cc1onc(-c2ccccc2Cl)c1C(=O)Nc1ccccc1O	none (no result: Mcl1-Bid inh, Mcl1 Noxa PPI, Mcl-1 Bim block)
CCOc1ccc(NC(=O)C(C)Oc2ccc(C#N)cc2)cc1S(=O)(=O)N1CCCC1 (stereo not drawn)	none (no result: Mcl1-Bid inh, Mcl1 Noxa PPI, Mcl-1 Bim block)
O=C(NCc1cccnc1)/C(=C/c1ccc(-c2cccc(Cl)c2)o1)S(=O)(=O)c1ccccc1	Mcl1-Bid inh 57
O=C(/C=C/c1ccc(NC(=O)c2ccccc2-c2ccccc2C(=O)O)cc1)c1ccccc1	none (no result: Mcl1-Bid inh, Mcl1 Noxa PPI, Mcl-1 Bim block)
Cc1ccc(C)c(Cn2c(=O)n(C)c(=O)c3sccc32)c1	none (no result: Mcl1-Bid inh, Mcl1 Noxa PPI, Mcl-1 Bim block)
CC1(C)CC(=O)/C(=C(\O)Cc2ccccc2)C(=NCCCCCC(=O)O)C1	none
CCC1Cc2c(nc(N)c3c(N)nc(N4CCOCC4)c(C#N)c23)O1 (stereo not drawn)	none
O=C(/C=C/c1ccncc1)c1ccc(NC(=O)c2ccccc2F)cc1	Mcl1-Bid inh 52
CN(Cc1cccc(F)c1)C(=O)c1ccc2c(=O)n3c(nc2c1)CCC3	none (no result: Mcl1-Bid inh, Mcl1 Noxa PPI, Mcl-1 Bim block)
Cc1cc(C)nc(N/N=C/C2=C(N3CCOCC3)C(=C/c3ccccc3)/CC2)n1	Mcl1 Noxa PPI 53
CCCC1c2ccc(C)n2CCN1C(=O)Nc1ccccc1Cl (stereo not drawn)	Bcl-xL primary 41, MCL1-BIM inh 45
Cc1cccc(NC(=O)CSc2nnc(CSc3nc(C)cc(C)n3)o2)c1	Bcl-xL primary 31
CCc1nc(SCC(=O)Nc2ccc(Br)cn2)n[nH]1	none (no result: Mcl1-Bid inh, Mcl1 Noxa PPI, Mcl-1 Bim block)
Cc1cc(C(C)(C)C)cc(C)c1C(=O)O	none (no result: Mcl-1 Bim block)
COc1ccc(N2CCC(CNC(=O)Nc3ccc(C)c(C)c3)C2)cc1 (stereo not drawn)	Mcl1 Noxa PPI 101
O=C(c1ccc(Br)o1)N1CCN(Cc2ccccc2Cl)CC1	none (no result: Mcl1-Bid inh, Mcl1 Noxa PPI, Mcl-1 Bim block)
C#CCOCCOCCOCCNc1nc(N2CCN(C(=O)[C@H](Cc3cc4ccccc4[nH]3)n3cc([C@@H](N)C(C)CC)nn3)CC2)nc(N2CCN(C(=O)[C@H](CCCCN)n3cc([C@@H](N)CC(C)C)nn3)CC2)n1 (stereo partly drawn)	Mcl1-Bid inh 77.9
COc1cc(/C=N/NC(=O)c2ccc(CSc3nc4ccccc4[nH]3)cc2)ccc1O	Mcl1 Noxa PPI 62
